# VP16 counter: VP16 counterscreen qHTS for inhibitors of ROR gamma transcriptional activity; Drosophila S2 Gal4-VP16 UAS-luciferase, luminescence, 20 h; Potency, µM (series often up to 53.6 µM), inactives show at the highest dose activity, negative = inhibition, hits mostly inhibitors; hit rate 3.5% among 310,000; AID 2546, 2010;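 further: Gal4-VP16 expression switched on by copper sulfate through the metallothionein promoter; potency means the concentration at half of the fitted maximal effect; nearly all actives have a fitted effect of over 50% in size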
# IL-1B inflam inh: qHTS for Inhibitors of Inflammasome Signaling: IL-1-beta AlphaLISA Primary Screen; THP-1 LPS/ATP IL-1B secretion, AlphaLISA, 16 h; active compounds read low; activity change, % at 57.5 µM; hit rate 4.7% among 360,000; in the data active means activity change below about -50%; inconclusive means mostly about -30% to -49%
#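 THP-1 cells pretreated 1 hr with compounds (up to 57.5 uM final), then stimulated with LPS (250 ng/mL final) plus ATP (1.25 mM final); secreted IL-1B measured by AlphaLISA after 16 hr, decreased signal indicating inhibition.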
# TDP1 cell noCPT: qHTS for Inhibitors of human tyrosyl-DNA phosphodiesterase 1 (TDP1): qHTS in cells in absence of CPT. DT40 Tdp1-/- hTDP1 cells, no CPT, ATP luminescence, 48 h. Potency, µM (highest dose often 46.2 µM), without a hit: at the highest dose activity change, negative = growth inhibition, most hits filed as inhibitors. hit rate 15% among 420,000; further: potency means the concentration at half of the fitted maximal effect; nearly all actives have a fitted effect of over 55% in size
#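 Compound effects on proliferation are scored in DT40 Tdp1-/-;hTDP1 cells in the absence of CPT. ATP levels (CellTiter-Glo luminescence) are recorded after a ≥48 hr, 37 °C incubation.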
# ELG1 repair inh: qHTS screen for small molecules that inhibit ELG1-dependent DNA repair in human embryonic kidney (HEK293T) cells expressing luciferase-tagged ELG1. HEK293T ELG1-luciferase reporter, luminescence, 16 h; DNA damage induced by 5-fluorouridine. Potency, µM (highest dose often 46.1 µM), inactives show at the top dose activity change, negative = inhibition, most hits filed as inhibitors. hit rate 2.3% among 330,000; further: potency means the concentration at half of the fitted maximal effect; nearly all actives have a fitted effect of over 55% in size
#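 Reporter activity after DNA damage by 5-fluorouridine is monitored. Compound-treated cells incubate 16 hr at 37 °C, then ONE-Glo is added for 30 min before luminescence reading.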
# TDP1 cell CPT: qHTS for Inhibitors of human tyrosyl-DNA phosphodiesterase 1 (TDP1): qHTS in cells in presence of CPT | hit rate 12% among 420,000 | Potency, µM (series often up to 46.2 µM), without a hit: at the highest dose activity change, negative = growth inhibition, hits mostly inhibitors | chicken DT40 Tdp1-/-;hTDP1 cells + 20 nM CPT, ATP luminescence, 48 h; further: potency means the concentration at half of the fitted maximal effect; nearly all actives have a fitted effect of over 55% in size
#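 Chicken DT40 Tdp1-/- cells stably complemented with human TDP1 were seeded at 400 cells/well in medium containing 20 nM camptothecin, exposed to pin-transferred compounds, and grown at 37 °C for at least 48 hr. Viability was read as ATP luminescence.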
# RORg inh: qHTS for inhibitors of ROR gamma transcriptional activity. hit rate 5.4% among 310,000. Drosophila S2 Gal4-RORgamma UAS-luciferase reporter, 20 h. Potency, µM (titrated, usually from 53.6 µM), inactives show at the top dose activity change, negative = inhibition, usual class: inhibitors; further: potency means the concentration at half of the fitted maximal effect; nearly all actives have a fitted effect of over 60% in size
# Target sequence (P51450 whole entry, looked up, the tested form may be a part): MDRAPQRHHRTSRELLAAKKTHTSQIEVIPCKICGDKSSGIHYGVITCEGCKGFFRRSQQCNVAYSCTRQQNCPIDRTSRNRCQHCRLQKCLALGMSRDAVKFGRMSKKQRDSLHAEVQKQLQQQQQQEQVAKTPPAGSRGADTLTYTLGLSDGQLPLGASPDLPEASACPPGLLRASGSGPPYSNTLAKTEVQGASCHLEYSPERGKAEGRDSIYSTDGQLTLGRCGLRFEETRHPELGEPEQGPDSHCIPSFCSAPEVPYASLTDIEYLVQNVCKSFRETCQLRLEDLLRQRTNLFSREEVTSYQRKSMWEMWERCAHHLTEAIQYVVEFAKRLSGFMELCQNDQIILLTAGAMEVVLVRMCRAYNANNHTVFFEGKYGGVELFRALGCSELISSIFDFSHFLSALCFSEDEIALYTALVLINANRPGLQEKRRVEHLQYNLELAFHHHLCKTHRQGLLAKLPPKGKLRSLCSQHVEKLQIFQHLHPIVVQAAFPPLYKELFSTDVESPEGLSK
#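 Schneider cells (Drosophila), stable Gal4 DBD–ROR gamma + UAS-luc; 1 hr cmpd preincubation; Cu2+ induction 700 uM final; 20 hr ambient; luminescence.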
# Starred values were filed as active, the others as inactive; i = inactive; ? = inconclusive; · = no result given; [ ] = remark or other dose. Rows were chosen to be rich in hits. Some 21% of all compounds tested hit in one or more screens of this group. Unless noted, the call rests on the fitted dose curve; in most records, active means well fitted curve in the direction sought with a large enough effect; inconclusive means small, poorly fitted or top-dose-only effect, or another doubt; inactive means no such curve, though single readings can be large; an effect the other way counts as inactive or inconclusive. On the % scale 0 is the no-effect control and ±100 the full control effect.
SMILES,VP16 counter,IL-1B inflam inh,TDP1 cell noCPT,ELG1 repair inh,TDP1 cell CPT,RORg inh
C=CCNC(=S)Nc1nc2c(cc1C(=O)OCC)CCCC2,8.91µM*,5.5,23.1µM*,?,?,3.98µM*
O=C(NC1CCN(c2ncccn2)CC1)c1ccccc1Cl,-4.6%,-11.9,-14.1%,0.0%,-5.8%,1.6%
COc1ccc(CCNC(=O)CSCc2c(F)cccc2Cl)cc1OC,-10.5%[10 µM],-4.2,?,6.4%,?,0.6%
Nc1c(C(=O)N/N=C/c2ccc([N+](=O)[O-])cc2)cnn1-c1ccccc1,2.4%,17.0,-19.2%,15.6%,-20.3%,0.0%
Cc1ccc2c(c1)NC(=O)C(CC(=O)NCCCN1CCN(c3cc(C)ccc3C)CC1)O2 (stereo not drawn),-7.3%,-29.9,7.31µM*,-9.9%,8.2µM*,11.8%
COc1cc2[nH]c(=O)n(CCCCCC(=O)N3CCN(c4ccc(Cl)cc4)CC3)c(=O)c2cc1OC,·,·,7.31µM*,·,?,·
CC(Nc1oc(-c2ccccc2)nc1-c1ccc(C(F)(F)F)cc1)c1ccccc1 (stereo not drawn),4.5%,·,·,·,·,17.8%
Cc1ccc(CSCC(=O)Nc2cc(S(=O)(=O)N3CCOCC3)ccc2OC(C)C)cc1,·,-6.1,23.1µM*,-26.7%,?,·
CC(C)C[C@H]1CN([C@@H](CC(C)C)CN2CCC[C@H]2CN2C(=O)C(=O)NC[C@@H]2Cc2ccc(O)cc2)C(=O)C(=O)N1CC1CCCCC1,·,30.3,29.1µM*,·,?,·
CCOc1ccc2nc3cc(N)ccc3c(N)c2c1,?,·,18.4µM*,·,?,-2.1%[10 µM]
COc1ccc(Nc2c(-c3ccc(F)cc3)nc3nc(C)cc(C)n23)cc1,·,-25.5,16.4µM*,·,10.3µM*,·
CCCCc1c(-c2ccccc2OC)ncn1CCc1ccc(OC)cc1,·,-78.7*,23.1µM*,·,18.4µM*,·
COc1ccc(OC)c(-c2cc(Cl)c3c(c2)CC(CNC(=O)[C@@H]2CCCN2C(C)=O)O3)c1 (stereo partly drawn),·,·,-15.4%,·,19.5%[9.04 µM],·
CCCCNC(=O)C[C@@H]1C[C@@]2(C(=O)OC)CCCCC=C2N(Cc2ccco2)C1=O,·,24.9,?,·,?,·
CN(C)c1ccc(-c2nnc(-c3ccccc3F)o2)cc1,?,-16.3,?,?,-17.5%,11.2µM*
CSc1nc2sc3c(c2c(=O)n1Cc1ccccc1)CCC(C(C)(C)C)C3 (stereo not drawn),·,·,?,·,-14.9%,·
CCCC1=Nc2cc(C(=O)NCc3ccccc3)ccc2Sc2ccccc21,·,·,3.26µM*,·,4.11µM*,·
O=C(c1ccc2c(c1)N(Cc1ccc(Cl)cc1)C(=O)c1ccccc1S2(=O)=O)N1CCC(Cc2ccccc2)CC1,·,·,18.4µM*,·,10.3µM*,·
COc1cc(NC(=O)c2ccc(-c3cccc([N+](=O)[O-])c3)o2)ccc1NC(=O)C(C)C,-24.8%,10.5,20.6µM*,?,?,14.8%
O=C(Nc1cccc(Cl)c1)OCCN1CCN(Cc2ccccc2)CCC1=O,-26.2%,-2.1,18.4µM*,-6.2%,?,?
CC(O)(c1cccc(F)c1)c1nc(-c2cc(F)cc(F)c2)cs1 (stereo not drawn),·,-12.3,?,·,2.91µM*,·
COCCNCCCOc1ccc(Cl)cc1Br,-11.3%,?,16.4µM*,?,?,1.0%
CC(=O)Nc1ccc2nc(NC(=O)c3cccs3)sc2c1,-26.4%,-11.6,-26.2%,?,-16.7%,-39.6%
O=C1CCCc2nn(-c3ccccc3)c(-c3ccncc3)c21,-2.2%,0.0,16.4µM*,-12.5%,?,-8.2%
C[C@@]12C(=O)OC(=O)[C@@]1(C)C1CCC2O1,5.01µM*,·,-1.6%,·,-9.0%,14.1µM*
SMILES,VP16 counter,IL-1B inflam inh,TDP1 cell noCPT,ELG1 repair inh,TDP1 cell CPT,RORg inh
N#CCC(=O)Nc1ccc(C(=O)OCC(=O)C23CC4CC(CC(C4)C2)C3)cc1,·,14.5,?,6.2%,-29.3%,·
COCCN1Cc2cccc(C(=O)Nc3cccc(-c4nc5ccccc5[nH]4)c3)c2C1=O,-16.5%,-6.1,16.4µM*,4.11µM*,4.61µM*,-25.3%
C/C=C(\CS(=O)(=O)c1ccccc1)S(=O)(=O)c1ccccc1,6.31µM*,?,29.1µM*,-25.9%,?,3.55µM*
CC(C)c1ccc(NC(=O)[C@H]2O[C@@H]3OC(C)(C)O[C@@H]3[C@H]3OC(C)(C)O[C@H]32)cc1,·,·,20.6µM*,·,5.17µM*,·
S=C(NC1CCCCC1)NN1CCCCCC1,·,24.9,?,·,1.4%,·
Cc1cc(OCC(=O)OC(C)C(=O)NC2CC2)c(C(C)C)cc1Cl (stereo not drawn),·,9.5,?,·,?,·
CC1Cc2ccccc2N1C(=O)CSc1nnnn1C (stereo not drawn),-6.9%,10.5,-8.9%,-1.3%,-22.6%,-17.4%
CC(C)(C)c1ccc(S(=O)(=O)N2CCN(c3nc(-c4cccs4)nc4ccccc34)CC2)cc1,·,·,?,·,-11.9%,·
CCOC(=O)c1ccc(NC(=O)CCC(=O)N2CCSc3ccccc32)cc1,·,·,13µM*,·,23.1µM*,·
C=C1CCN(C(CC(C)C)C(=O)NCc2ccc(OC)cc2)S(=O)(=O)c2ccccc21 (stereo not drawn),-21.8%,·,·,·,·,2.9%
CC(=O)Nc1ccc(S(=O)(=O)NNC(=O)c2cccc3ccccc23)cc1,4.5%,-7.3,?,-25.2%,-22.2%,1.2%
Cc1oc(-c2ccccc2Cl)nc1CS(=O)CC(=O)NC1CC1 (stereo not drawn),0.2%,-1.3,-18.9%,3.7%,0.4%,-6.0%
COc1cc2c(C#N)c(N3CCN(c4ccccc4OC)CC3)nc(N)c2c(N)n1,-0.5%,-28.0,-113.9%,9.2µM*,?,-19.4%
